RORg inh: blocks mouse ROR gamma transcriptional activity. P51450. Drosophila S2 Gal4-RORgamma UAS-luciferase reporter, 20 h. Potency, µM (titrated, usually from 53.6 µM), most hits filed as inhibitors. 5.4% of 310,000 active. AID 2551; also: nearly all actives have a fitted effect of over 60% in size
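Schneider cells (Drosophila), stable Gal4 DBD–ROR gamma + UAS-luc; 1 hr cmpd preincubation; Cu2+ induction 700 uM final; 20 hr ambient; luminescence.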
Giardia kill: Giardia lamblia killing; Giardia lamblia trophozoite viability; 0.15% of 340,000 active; AID 540267; activity change, % at 7.66 µM, hits read low; in the data active = activity change below about -80%; inconclusive = between about -30% and that limit;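 also: parasites exposed to compound for two days anaerobically before the ATP read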
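Trophozoite viability was measured as ATP-dependent luminescence, read 15-30 min after reagent addition. Before that, parasites at 100 cells/well were exposed to compounds for 48 h, anaerobically, at 37 deg C.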
ERG-DNA inh: ERG Ets/DNA interaction inhibition | P11308 | fluorescence polarization, His-ERG Ets domain / labelled DNA | Potency, µM (highest dose often 76.9 µM), most hits filed as inhibitors | 0.028% of 370,000 active | AID 624246; active = well fitted inhibition curve with a large enough effect in the polarisation, with a control signal flat; inconclusive = small, poorly fitted or top-dose-only effect, or effect the other way, or a change in a side signal; inactive = no such curve, though single readings can be large or run the other way; the % refers to the polarisation;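 also: polarization taken with two DNA probes labelled with fluorescein and Texas red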
Target sequence (P11308 whole entry, looked up, the tested form may be a part): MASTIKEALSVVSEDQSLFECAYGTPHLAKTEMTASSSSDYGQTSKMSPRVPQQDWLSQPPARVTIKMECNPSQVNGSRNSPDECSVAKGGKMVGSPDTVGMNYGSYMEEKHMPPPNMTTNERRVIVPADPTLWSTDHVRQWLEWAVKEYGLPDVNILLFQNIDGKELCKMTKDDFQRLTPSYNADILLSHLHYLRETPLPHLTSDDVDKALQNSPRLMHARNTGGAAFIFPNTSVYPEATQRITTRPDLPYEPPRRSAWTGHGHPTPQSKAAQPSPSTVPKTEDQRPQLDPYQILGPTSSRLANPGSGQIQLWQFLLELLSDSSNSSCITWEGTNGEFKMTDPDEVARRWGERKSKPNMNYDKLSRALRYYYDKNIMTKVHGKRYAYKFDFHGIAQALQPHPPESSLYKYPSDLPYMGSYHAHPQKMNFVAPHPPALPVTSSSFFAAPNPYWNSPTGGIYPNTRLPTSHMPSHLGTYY
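His-tagged ERG Ets domain (1 uM in the protein solution; 300mM KCl, 50mM Tris-HCl, 1mM EDTA, 1mM DTT, pH 7.5) received compound, then a probe mix of 5 nM fluorescein-DNA and 100nM Texas-615-DNA. Fluorescence polarization was read for both dyes.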
Integrin act MD: activators of alpha7 integrin expression for muscular dystrophy; 0.064% of 350,000 active; alpha7betagal myoblasts, beta-gal FDG fluorescence, 48 h; Potency, µM (highest dose often 38.3 µM), actives largely listed as activators; also: nearly all actives have a fitted effect of over 60% in size
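Alpha7betagal+/- myoblasts (passage 13) were plated 16-24 hr, then exposed to compounds (1:260 dilution of DMSO stock) for 48 hours at 37C. After MPER lysis, β-galactosidase reporter activity was read as FDG fluorescence (ex 480/em 540) after 30 minutes.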
VP16 counter: inhibits Gal4-VP16 luciferase reporter, ROR gamma counter-screen; Drosophila S2 Gal4-VP16 UAS-luciferase, luminescence, 20 h; Potency, µM (highest dose often 53.6 µM), usual class: inhibitors; 3.5% of 310,000 active; AID 2546;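 also: Gal4-VP16 expression switched on by copper sulfate through the metallothionein promoter; nearly all actives have a fitted effect of over 50% in size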
Of the large screens only hits and unclear results are named; the others gave an inactive call. The full list was thinned out, with hits kept by preference. Unless noted, calls follow the shape of the dose curve; as a rule, active = well fitted curve in the direction sought with a large enough effect; inconclusive = small, poorly fitted or top-dose-only effect, or another doubt; inactive = no such curve, though single readings can be large; an effect the other way counts as inactive or inconclusive.

CCn1c(CCCc2ccc(OC)c(C)c2)n[nH]c1=S	RORg inh 2.2µM, VP16 counter inconclusive
CCOC(=O)N1CCN(C(=O)CCCCCn2c(=S)[nH]c3cc4c(cc3c2=O)OCO4)CC1	none
CC(C)(C)S(=O)(=O)c1cnc2c(-c3ccc(Cl)cc3)cnn2c1N	RORg inh 2.82µM
Cc1ccc(CNC(=O)c2cc3c(C)nc4ccccc4c3o2)cc1	VP16 counter 18µM
COCCNc1nnc(SCC(=O)Nc2sc3c(c2C(=O)c2ccccc2)CCCC3)s1	RORg inh 16µM, VP16 counter inconclusive
CCOc1cccc(/C=N/NC(=O)c2cc(C3CC3)[nH]n2)c1O	RORg inh 2.2µM, VP16 counter 2.8µM
CC(=O)OC1CC[C@@]2(C)C3=CC(=O)[C@]4(C)C(CC5OC6(OCC(C)CC6Br)C(C)C54)C3CC[C@H]2C1 (some centres undefined)	none (no result: Giardia kill, ERG-DNA inh, Integrin act MD)
CCn1c2ccccc2c2cc(/C=N/NC(=O)c3ccc(O)cc3)ccc21	none
COc1ccccc1C(=O)OCC(=O)NC(C)CCc1ccccc1 (centres undefined)	none
c1ccc(-c2noc(-c3ccc4ccccc4c3)n2)cc1	RORg inh 3.55µM, VP16 counter 25.1µM
CCCCCC(=O)NNC1CC(=O)N(c2ccccc2)C1=O (centres undefined)	none
COc1ccc(/C=C/C(=O)Nc2cccc(C(C)=O)c2)cc1	RORg inh 3.16µM, VP16 counter 6.31µM
O=c1c2c(nc3n1CCCCC3)sc1c(O)c(Br)ccc12	RORg inh 8.9µM, VP16 counter 4.5µM
COc1ccccc1NC(=S)NC(C)=O	RORg inh 11µM
Cc1ccc(N2CCN(C(=S)Nc3ccccc3C)CC2)cc1	RORg inh 10µM, VP16 counter inconclusive
Cc1ccc(-c2nc(CSc3nnc(C)n4c3cc3occc34)c(C)o2)cc1	none (no result: RORg inh, Giardia kill, Integrin act MD, VP16 counter)
O=C(Nc1nnc(-c2cccs2)o1)c1cccc(F)c1	none (no result: RORg inh, VP16 counter)
C[C@@H](NC(=O)c1nc[nH]c1C(=O)N[C@@H](Cc1ccccc1)C(=O)OC(C)(C)C)c1ccccc1	RORg inh 4µM, VP16 counter 7.1µM
COc1cc(OC)c(C2=NOC(C(=O)N3CCCc4ccccc43)C2)cc1Cl (centres undefined)	RORg inh 5.6µM, VP16 counter 4.5µM
CC(C)c1nn2c(=O)cc(COC(=O)c3ccccc3NC(=O)c3cccc(Cl)c3)nc2s1	none (no result: RORg inh, Giardia kill, Integrin act MD, VP16 counter)
CCN1CCN(C2=C(NS(=O)(=O)c3ccc(Br)cc3)C(=O)c3ccccc3C2=O)CC1	RORg inh inconclusive, VP16 counter inconclusive
Oc1c(Br)cc(Br)c2cccnc12	RORg inh 0.28µM (no result: Integrin act MD)
COc1ccc(OC)c(NC(=O)C2CC(/C=C/c3ccccc3)=NO2)c1 (centres undefined)	none
COC(=O)c1ccc(N2CN=C(c3ccc(C)cc3)NC2=S)cc1	none
CCn1c(-c2cc(Br)ccc2O)n[nH]c1=S	none (no result: RORg inh, ERG-DNA inh, VP16 counter)
CCCC1O[C@@H]2C[C@H]3[C@@H]4CCC5=CC(=O)C=C[C@]5(C)[C@H]4[C@@H](O)C[C@]3(C)[C@]2(C(=O)CO)O1 (some centres undefined)	RORg inh 12.6µM, Giardia kill inconclusive (no result: Integrin act MD)
O=C1CN(C(=O)CSc2ccccn2)c2ccccc2N1	none (no result: RORg inh, VP16 counter)
Oc1ccc(/C=N/Nc2ccc(C(F)(F)F)cn2)c(O)c1	RORg inh inconclusive (no result: Giardia kill, ERG-DNA inh, Integrin act MD)
CCn1c(-c2ccccc2)c[nH]c1=S	RORg inh 1.1µM, VP16 counter 8.9µM
Cc1ccc(S(=O)(=O)N2CCN(C(=O)COC(=O)c3ccc(Cl)nc3)CC2)c(C)c1	none (no result: RORg inh, VP16 counter)
S=C(Nc1cccnc1)NC1CCCC1	none
CCN1C(=O)/C(=C/c2ccc(C)s2)NC1=S	RORg inh 17.8µM, VP16 counter inconclusive
Cc1cc(C)c(C(=O)/C=C/c2ccc(C(C)C)cc2)c(=O)[nH]1	RORg inh inconclusive, VP16 counter 32µM
Cc1c(C(=O)c2no[n+]([O-])c2C(=O)c2cnn(C)c2C)cnn1C	RORg inh 10µM, VP16 counter 8.9µM
CC1CCN(C(=O)c2ncn3c2c(=O)[nH]c2cccnc23)CC1	none (no result: RORg inh, Giardia kill, ERG-DNA inh, VP16 counter)
CCCCCC(=O)NC(=S)Nc1ccc(NC(=O)c2ccco2)cc1	RORg inh 10µM, VP16 counter inconclusive
CC12C=C(/C=C/c3ccc(F)cc3)C(C)(C1)C(c1ccc(F)cc1)CC2=O (centres undefined)	none (no result: Giardia kill, ERG-DNA inh, Integrin act MD)
COc1cccc(CNC(=O)c2cc(=O)[nH]c3ccc(S(=O)(=O)N4CCOCC4)cc23)c1	none (no result: RORg inh, VP16 counter)
Cc1cc(C)n(-c2nc3ccccc3c(=O)n2OCC(N)=O)n1	RORg inh 6.31µM, VP16 counter 20µM
C=CCNC(=S)Nc1nc2c(cc1C(=O)OCC)COC(C)(C)C2	RORg inh 10µM
NC(=O)c1sc2cc(C(F)(F)F)cnc2c1-c1cccs1	none
CCn1c(=O)c(C(=O)NNC(=O)c2ccccc2Cl)c(O)c2ccccc21	RORg inh 7.9µM, VP16 counter inconclusive
FC(F)(F)c1cc(Oc2ccccc2)nc(-c2ccccn2)n1	RORg inh inconclusive
COc1cc(NC(=S)NC(=O)c2ccccc2C)ccc1NC(=O)c1cccs1	RORg inh 2.51µM, VP16 counter 8.91µM
CC(=O)c1cccc(NC(=S)NC(=O)c2ccccc2C)c1	none
Cc1nc2ccccc2n1CC(O)COc1ccccc1Cl (centres undefined)	RORg inh inconclusive, VP16 counter 17.8µM
O=C(CSc1nnnn1-c1cccnc1)Nc1cccc(Cl)c1	none
O=C(Nc1ccc(S(=O)(=O)N2CCCC2)cc1)c1ccc([N+](=O)[O-])o1	Giardia kill -81 (no result: RORg inh, VP16 counter)
Cc1ccc(CS(=O)(=O)c2ncc(Cl)c(C(=O)Nc3nnc(C(C)C)s3)n2)cc1	RORg inh inconclusive, VP16 counter 7.08µM
NC(N)=NCCC[C@H](NC(=O)CC1(CC(=O)N2CCN(C3c4ccccc4NC(=O)c4ccccc43)CC2)CCCC1)C(=O)NCCn1c(=O)n(-c2ccccc2)n(-c2ccccc2)c1=O (some centres undefined)	none (no result: Giardia kill, ERG-DNA inh, Integrin act MD)
Cc1cccc(NC(=S)N(CCN(C)C)Cc2cccs2)c1	RORg inh 11µM
CCCCN(C)S(=O)(=O)c1cc2c(cc1Br)CCN2C(=O)C1CC1	none (no result: RORg inh, VP16 counter)
O=C(Nc1ccc2c(c1)OCCO2)c1ccccc1F	RORg inh inconclusive, Giardia kill inconclusive, VP16 counter inconclusive
CCOc1ccc(-c2nnc(NC(=O)C3CCCC3)o2)cc1	RORg inh 8.9µM, VP16 counter inconclusive
COc1ccccc1Cc1nc2ccccc2nc1SCC(=O)Nc1c(C)cccc1C	none (no result: RORg inh, Giardia kill, Integrin act MD, VP16 counter)
O=C(Nc1ncc(Cc2ccccc2)s1)C1COc2ccccc2O1 (centres undefined)	RORg inh 10µM, VP16 counter 2µM
C=C1N[C@]2(C(=O)COC(C)=O)[C@@H](C[C@H]3[C@@H]4CCC5=CC(=O)C=C[C@]5(C)[C@H]4[C@@H](O)C[C@@]32C)O1	none (no result: Giardia kill, ERG-DNA inh, Integrin act MD)
Cc1nn(C)c(C)c1Nc1ccc(N2C(=O)C3CC=CCC3C2=O)cc1[N+](=O)[O-] (centres undefined)	none
Cc1ccc(C(=O)Nc2ccc(S(=O)(=O)N3CCCC3)cc2)o1	none
O=C(NCC(c1cccnc1)N1CCc2ccccc2C1)C(=O)Nc1ccccc1F (centres undefined)	none (no result: RORg inh, Giardia kill, Integrin act MD, VP16 counter)
C=C(C(=O)c1ccccc1)C(C)C(=C)C(=O)c1ccccc1	RORg inh 13µM, VP16 counter 11µM

Screening results: PubChem, National Center for Advancing Translational Sciences (NCATS)
